Bioassay records from PubChem.
An excerpt weighted towards active compounds, which were near 4.7% of everything screened.
TRHR ag: TRH receptor (human) agonism | hit rate 0.18% among 360,000 | TRHR cells, calcium flux fluo-8, FDSS agonist mode | activation, % at 2 µM | P34981; also: 0% is about no effect
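TRHR-expressing cells, plated overnight in medium with 10% serum, were loaded with fluo-8 calcium dye at room temperature. After a 10 s baseline, library compound was pin-added and calcium release was recorded kinetically (ex 480/em 530) as agonist response.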
TRHR PAM: allosteric enhancers of human TRH receptor; P34981; TRHR cells, fluo-8 calcium fluorescence, EC20 TRH enhancement; enhancement, % at 2 µM; hit rate 0.66% among 360,000; AID 493056; in the data active = enhancement above about 30%; also: 0% is about no effect
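TRHR-expressing cells loaded with fluo-8 calcium dye were read kinetically (ex 480/em 530) during compound addition, then stimulated with an EC20 of TRH (10 nM final). Enhancement of the Gq-mediated intracellular calcium response was scored.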
D1 antag: antagonists of human D1 dopamine receptor. activity change, negative = inhibition, % at 10 µM. HEK293 TREx D1 cells, calcium flux, dopamine EC80; active compounds read low. hit rate 3.2% among 360,000. AID 504652; in the data active = activity change below about -30%; also: % is scaled to controls: 0 for no effect and ±100 for the full control effect
Target sequence (P21728 whole entry, looked up): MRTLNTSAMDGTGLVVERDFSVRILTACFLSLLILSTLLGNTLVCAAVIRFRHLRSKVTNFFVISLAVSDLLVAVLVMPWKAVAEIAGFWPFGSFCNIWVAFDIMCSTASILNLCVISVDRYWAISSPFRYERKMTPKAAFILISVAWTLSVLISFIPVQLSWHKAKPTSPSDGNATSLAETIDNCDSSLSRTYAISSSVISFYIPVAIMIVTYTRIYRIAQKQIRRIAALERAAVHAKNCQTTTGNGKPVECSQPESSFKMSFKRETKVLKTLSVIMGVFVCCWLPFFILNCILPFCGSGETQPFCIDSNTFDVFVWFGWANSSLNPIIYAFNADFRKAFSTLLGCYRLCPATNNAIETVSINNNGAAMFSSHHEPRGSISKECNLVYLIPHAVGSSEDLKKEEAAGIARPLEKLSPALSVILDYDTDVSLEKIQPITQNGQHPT
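Inducible Hek293 Trex D1 cells (tetracycline, overnight, 30 C). Calcium dye 30–90 min RT. Antagonist mode: EC80 dopamine added after 180 s compound read.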
D1 agonist: activates the human D1 dopamine receptor. activation, % at 2 µM. P21728. HEK293 T-REx D1 cells, calcium flux, agonist mode. hit rate 1% among 360,000; also: 0% is about no effect
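Agonism was scored from calcium flux recorded over 180 s (1 read/s) after pintool compound addition, following a 10-cycle baseline. Cells were inducible force-coupled HEK293 TREx D1, plated overnight at 30 C and loaded with no-wash calcium dye.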
D1 PAM: enhances dopamine response at the human D1 receptor | hit rate 0.036% among 360,000 | AID 504651 | HEK293 TREx D1 cells, calcium flux, dopamine EC20 potentiation | potentiation, % at 10 µM | P21728; in the data active = potentiation above about 30%; also: 0% is about no effect
Numbers without * were called inactive; / = no result shown. Rule as the data show it, unless noted: active = activation above about 30%; inactive = the rest.

SMILES	TRHR ag	TRHR PAM	D1 antag	D1 agonist	D1 PAM
Cc1cc(F)ccc1NC(=O)Cn1cc(S(=O)(=O)NC(C)C)c(S(=O)(=O)NC(C)C)c1	0	5	31	8	18
COc1ccc(CCNC(=O)c2ccc3c(c2)c(C)c(C)n3Cc2ccc(F)cc2)c(OC)c1OC	0	-4	-55*	3	-7
CC(=O)N1c2ccc(S(=O)(=O)NCCC(=O)NC3CCCCCC3)cc2CC1C (stereo not given)	1	3	6	2	7
Cc1cc(Nc2nc3ccccc3c3nnc(C)n23)ccc1Br	0	6	11	4	-1
COc1ccc(CCn2c(=O)c3ccccc3n(CC(=O)Nc3cccc(C)c3)c2=O)cc1OC	0	-1	5	3	-1
Cc1cccc(NC(=O)CCCN=C2NS(=O)(=O)c3ccccc32)c1C	1	3	0	14	/
O=C(COc1ccc(F)cc1)OCc1cc(=O)n2nc(-c3cccs3)sc2n1	0	7	-2	3	-4
CCOC(=O)c1c(-c2ccccc2)c2cc(OC)ccc2n1CCCN(C)C	8	-2	-3	31*	-6
CN(C)CC/C=C1\c2ccccc2COc2ccccc21	1	-2	-79*	14	-5
Cc1c(O)ccc(-c2[nH]ncc2-c2nc3ccccc3s2)c1O	0	-10	-43*	7	-10
CC(NS(=O)(=O)c1ccc2c(c1)CCN2C(=O)CCCC(=O)O)c1ccccc1 (stereo not given)	0	-5	11	1	-2
N#Cc1ccc(COC(=O)C2CC(=O)N(CCc3ccccc3)C2)cc1 (stereo not given)	0	-2	-2	12	4
COc1ccc(CNCCC(c2ccc(C)cc2)c2ccco2)cc1 (stereo not given)	3	5	-7	92*	-2
Clc1cccc(CNc2ncnc3c2nc2n3CCCC2)c1	0	3	-9	-2	-2
Cc1cc2c(s1)c1cnn(Cc3ccc(F)c(F)c3)c(=O)c1n2C	0	1	1	-1	4
Cc1cccc(NS(=O)(=O)c2ccc3oc(=O)c4ncn(C)c4c3c2)c1C	-1	8	4	0	0
Cc1cccc(N2C(=O)N(Cc3ccc(C(C)(C)C)cc3)c3ccccc3S2(=O)=O)c1	1	0	-48*	1	1
O=C(CSc1cccc[n+]1[O-])CSc1cccc[n+]1[O-]	1	6	-3	1	0
O=C(NN=C1C2CC3CC1CC(Cl)(C3)C2)c1cccs1	-1	2	-39*	0	-18
CCOc1ccccc1CNC(=O)CCC(=O)N1CCSc2ccccc21	0	4	1	6	-2
O=C(CSc1nc(-c2ccc(F)cc2)cc(C(F)(F)F)n1)NCCc1ccccc1	0	20	-8	44*	-4
CCN(c1ccc(N=Cc2c(O)n(Cc3ccc(OC)cc3)c(=O)c3ccccc23)cc1)C(C)C	0	9	-1	57*	5
Cc1cc(NCc2ccco2)nc2cc(O)ccc12	1	-3	-6	1	-5
COc1ccc(C(CC(=O)O)NC(=O)C2CCCCC2)cc1 (stereo not given)	0	39*	1	3	-12
CCOC(=O)CSc1nc2ccccc2n1CC(=O)NC(C)(C)C	1	30*	-15	1	-4
SMILES	TRHR ag	TRHR PAM	D1 antag	D1 agonist	D1 PAM
CN1CCN(CCCNC(=O)c2nnc(Cc3c(F)cccc3Cl)o2)CC1	0	2	47	1	-2
COc1cccc(-c2cn3c(n2)sc2cc(C(=O)NCCCc4ccccc4)ccc23)c1	0	-4	-34*	4	3
Cc1ccc(C(=O)Nc2cccc(-c3nc4ccccc4o3)c2)c(Cl)c1	1	-3	-1	3	-1
Cn1c2cc(Br)sc2c2cnn(Cc3ccccc3F)c(=O)c21	-1	-2	3	0	8
COc1cc(OC)c(OC)cc1CN1CCN(Cc2ccco2)CC1	0	5	-33*	4	1
CCn1c2c(c(C)cc1=O)C(=O)CC(C)(C)C2	0	34*	-8	0	-6
C/C(=N\NC(=O)c1cccc(S(=O)(=O)N2CCOCC2)c1)c1ccc(O)cc1	0	1	10	1	-2
COc1cccc(CNC(=O)CN(c2ccc(C)cc2)S(=O)(=O)N(C)C)c1OC	0	-11	-23	-1	-2
Cc1ccc(C)c(C(=O)COC(=O)CCN2C(=O)C3C4CCC(C4)C3C2=O)c1 (stereo not given)	0	-1	-45*	2	-7
O=C(NCc1ccc(Cl)cc1)c1ccc(-c2ccccc2C(F)(F)F)o1	0	0	-39*	33*	-3
Cc1cc(C)c(NC(=O)Cn2c(=O)n(CCC(=O)NCc3ccc4c(c3)OCO4)c(=O)c3ccccc32)c(C)c1	-2	11	-2	-1	0
CC(=O)N1CCOc2cc(S(=O)(=O)N(C)Cc3ccccc3)c(Cl)cc21	0	17	-12	2	2
Cc1cc2c(cc1C)NC(CC(=O)Nc1cccc(Cl)c1)C(=O)N2 (stereo not given)	2	43*	-18	6	1
Cc1cccc(C)c1NCC(=O)N1CCN(Cc2ccccc2)CC1	1	-1	-2	1	-2
COc1ccc(C2CC(c3cccs3)=NN2c2ccc(C=O)cc2)cc1 (stereo not given)	40*	5	-62*	244*	17
O=C(Oc1ccc2ccccc2c1)C1CCC1	-1	-3	-8	7	-4
O=C(COc1ccccc1Cl)NCC1(N2CCOCC2)CCCCC1	-3	1	-3	-3	0
CCOC(=O)c1cccc(NC(=O)C2Cc3ccccc3N2C(=O)c2ccccc2)c1 (stereo not given)	-1	1	6	0	2
Cc1nn(-c2ccccc2)c2c1cc1c(=O)[nH]c(=O)nc-1n2-c1cccc(C(F)(F)F)c1	-1	11	34	1	1
COc1ccc(NC(=O)C2CCN(Cc3cnn(-c4ccccc4)c3-n3cccc3)CC2)cc1OC	-1	2	-34*	35*	-6
CCOC(=O)c1cnn(-c2ccc(NS(=O)(=O)c3ccc(Cl)cc3)cc2)c1C(F)(F)F	1	1	-62*	6	-5
O=c1c2cc(F)ccc2sn1-c1ccccc1	6	1	-6	39*	-8
CN1CCN(c2cc(N3CCc4ccccc4C3)c(F)cc2[N+](=O)[O-])CC1	1	7	-54*	8	-17
Cc1ccc(Cl)cc1NC(=O)Cn1c(=O)n(CCC(=O)NCc2ccc3c(c2)OCO3)c(=O)c2sccc21	1	9	-17	4	1
Cc1c2c(n3c(nc4ccccc43)c1C#N)N(CCN1CCOCC1)CC2	3	-4	-38*	0	-2
CC(C)c1ccc(/C=N/NC(=O)c2nnn(-c3nonc3N)c2CN(C)C2CCCCC2)cc1	0	21	14	2	3
CCOc1ccccc1NC(=O)Cn1c(=O)n(Cc2ccco2)c(=O)c2cccnc21	0	44*	-4	-1	-2
COc1cccc2cc(C(=O)NCCN3CCOCC3)c(=O)oc12	0	-2	3	0	-4
